Compound activity from PubChem.
Wnt act = activators of Wnt/beta-catenin signaling. Wnt/beta-catenin reporter cell assay, activator, plate reader. activation, % at 9.35 µM. 300,000 compounds, 1.2% hits. AID 743398; in the data active = activation above about 30%, passing the limit was not always enough;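 also: 0% = neutral control wells and 100% = positive control wells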
miR122 inh = miR-122 inhibition in Huh7 cells; Huh7 miR-122 Renilla luciferase sensor, 48 h; neutral wells = 0, positive control = 100; activation (reporter increase), % at 12.5 µM; 340,000 compounds, 0.3% hits; AID 602342;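 active = mean replicate activation score at least 90 and every replicate individually at or above 90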;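 also: higher luciferase means less miR-122 activity so hits act as miR-122 inhibitors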
esBAF inh = inhibitors of esBAF chromatin remodeling in mouse ES cells. Bmi1-luciferase knock-in reporter, 24 h; 100% = twice the neutral-well signal. reporter increase, % at 12.5 µM. 350,000 compounds, 2% hits. AID 602393; in the data active = activation above about 40%;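 also: 0% = median of the plate's neutral control wells and 100% = double that signal; a rise in the Bmi1 reporter signal indicates esBAF inhibition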
HIV Env fusion = inhibitors of HIV Env-mediated cell fusion | HeLa-JRFL Env/CEM21 cell fusion, luciferase | inhibition, % at 12.3 µM | 360,000 compounds, 1.1% hits | AID 651610;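 active = mean replicate inhibition score of at least 50 and every replicate individually at or above 50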;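 also: 0% = plate neutral controls and 100% = maraviroc near 300 nM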
MITF act = increases MITF-driven TRPM1 promoter luciferase signal. SK-MEL-5 TRPM1-promoter luciferase, 24 h; % of positive control, neutral wells = 0. 300,000 compounds, 0.75% hits. AID 588334. activation, % at 12.5 µM;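 active = mean activation of at least 80% with every replicate also reaching 80%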;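 also: 0% = neutral control wells and 100% = parthenolide positive control wells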
Numbers without * were called inactive; x = not tested or not shown; ! = a repeat was not active; [ ] = remark or other dose. This is a sample that favours compounds with a hit; in the whole collection about 3.4% have one here.

SMILES | Wnt act | miR122 inh | esBAF inh | HIV Env fusion | MITF act
COc1cccc(-c2ccc([C@@H]3[C@H]4CN(C(=O)Cc5ccncc5)CCCCN4[C@H]3CO)cc2)c1 | x | 27.2[16.7 µM] | x | x | x
COc1cc(C)c(CNCCc2c[nH]c3ccccc23)cc1C | 3.3 | -18.3 | -3.8 | 81.4* | -38.6
CC(=O)OC1C(O)C(C)OC(OC2C(OC(=O)C3CCC4C(C3)OC3(CC(OC(=O)/C=C/c5ccccc5)C(C)CO3)C43CO3)OC(C)C(O)C2OC(C)=O)C1O (stereo unspecified) | -25.9 | -14.2 | x | 72.2* | x
CCN1[C@@H]2Cn3c(ccc(-c4cccc(OC)c4)c3=O)[C@H]1[C@@H](C(=O)OC)[C@@H]2CO | x | 2.2[16.7 µM] | 3.6 | x | x
CC1=CC2OC3CC4OC(=O)C=CC=CC(C(C)O)OCC(O)C(C)CC(=O)OCC2(CC1O)C4(C)C31CO1 (stereo unspecified) | -25.0 | -1.2 | x | 82.6* | x
Fc1cccc(-c2ccc3c(c2)CNCc2cnnn2-3)c1 | 0.7 | 9.6 | 42.7* | 2.3 | x
O=C(Cc1ccccn1)N1CCCCN2[C@H](CO)[C@H](c3ccc(Br)cc3)[C@H]2C1 | x | 1.6[16.7 µM] | -3.0 | x | x
C[C@H]1CCC/C=C/[C@@H]2C[C@H](O)C[C@H]2[C@H](O)/C=C/C(=O)O1 | -22.1 | -10.1 | -59.0 | 94.0*! | -81.0
C[C@@H]1O[C@@H](O[C@H]2C[C@@H](O)[C@]3(CO)[C@H]4[C@H](O)C[C@]5(C)[C@@H](C6COC(=O)C6)CC[C@]5(O)[C@@H]4CC[C@]3(O)C2)[C@H](O)[C@H](O)[C@H]1O (stereo partly specified) | -23.8 | 113.6* | -1.5 | -157.2 | -67.1
COc1cccc(CNCCc2c[nH]c3ccccc23)c1 | -1.3 | 0.5 | -6.0 | 24.5 | 5.0
COC(=O)[C@@H]1[C@@H](CO)[C@@H]2Cn3c(ccc(-c4ccncc4)c3=O)[C@H]1N2S(=O)(=O)c1ccccc1C | x | 0.9[16.7 µM] | 1.2 | x | x
C[C@@H]1O[C@@H](O[C@@H]2C=C3CCC4C(CC[C@]5(C)[C@@H](c6ccc(=O)oc6)CC[C@]45O)[C@@]3(C)CC2)[C@H](O)[C@H](O)[C@H]1O (stereo partly specified) | -1.4 | -21.1 | -1.7 | 65.0* | -80.1
CCOc1ccc(-c2cc(C(=O)N3CCC4(CC3)OCCO4)c3ccccc3n2)cc1 | 24.3 | x | x | -157.0 | 100.0*
COc1ccc(-c2ccc3c(c2)CNCc2cnnn2-3)cc1 | 1.7 | -6.9 | 35.6 | -25.9 | x
COC(=O)[C@@H]1[C@@H](CO)[C@@H]2Cn3c(ccc(-c4ccccc4)c3=O)[C@H]1N2S(=O)(=O)c1ccccc1C | x | -1.9[16.7 µM] | 2.8 | x | x
CN1C(=O)NC(=O)C(N=Nc2ccc(Cl)cc2)C1=O (stereo unspecified) | 17.6 | 0.3 | 41.5* | -16.2 | 10.6
CCN1[C@@H]2Cn3c(ccc(-c4ccc(OC)cc4)c3=O)[C@H]1[C@@H](C(=O)OC)[C@@H]2CO | x | x | -8.2 | x | x
COc1ccc(CNCCc2c[nH]c3ccccc23)c(OC)c1C | -6.6 | -4.0 | -0.2 | 70.6* | -1.7
COc1ccc(-n2c(O)c(C(C)=NCCCn3ccnc3)c(=O)[nH]c2=O)cc1 | x | 16.6 | -6.1 | 68.7* | 19.0
O=C(O)[C@@H]1[C@@H](CO)[C@@H]2Cn3c(ccc(C4=CCCCC4)c3=O)[C@H]1N2C(=O)Cc1ccccn1 | x | x | -2.9 | 6.1[16.7 µM] | x
COC(=O)[C@@H]1[C@@H](CO)[C@@H]2Cn3c(ccc(C4=CCCC4)c3=O)[C@H]1N2S(=O)(=O)c1cn(C)cn1 | x | 7.7[16.7 µM] | 0.0 | x | x
CC1=CC2OC3CC4OC(=O)C=CC=CC(=O)OCCC(C)C(O)C(=O)OCC2(CC1O)C4(C)C31CO1 (stereo unspecified) | x | x | x | x | -85.6
COc1ccc(C#Cc2ccc([C@H]3[C@H]4CN(C(=O)Cc5ccncc5)CCCCN4[C@H]3CO)cc2)cc1 | x | -13.5[16.7 µM] | x | x | x
CCCCn1c(O)c(C(C)=NCc2ccco2)c(=O)[nH]c1=O | 45.1* | -9.9 | -7.3 | 1.3 | x
CC(C)(C)c1cc([N+](=O)[O-])cc(C(C)(C)C)c1O | -25.2 | x | x | 58.3* | x
SMILES | Wnt act | miR122 inh | esBAF inh | HIV Env fusion | MITF act
CCC(=Nc1ccccc1N)c1c(O)[nH]c(=O)[nH]c1=O | 9.5 | -7.3 | 50.6* | -2.7 | -2.0
O=[N+]([O-])c1ccccc1-c1cc(-c2ccccc2)cc(-c2ccccc2)[n+]1Cc1ccccc1Cl | -5.2 | x | x | 61.1* | x
C[C@@H]1O[C@@H](O[C@@H]2C=C3CC[C@@H]4C(CC[C@]5(C)[C@@H](c6ccc(=O)oc6)CC[C@]45O)[C@@]3(C)CC2)[C@H](O)[C@H](O)[C@H]1O (stereo partly specified) | -19.5 | -24.6 | 6.6 | 93.1* | -82.2
c1ccc(-c2ccc3c(c2)CNCc2cnnn2-3)cc1 | -0.7 | -1.0 | 13.5 | -40.7 | x
c1cc2c(cc1-c1ccc3c(c1)OCO3)CNCc1cnnn1-2 | -1.3 | -0.6 | 50.6* | -7.1 | x
NC(=O)c1cc([N+](=O)[O-])cc([N+](=O)[O-])c1 | 0.1 | -2.7 | 3.7 | 12.6 | -9.2
CC1OC(OC2CC(O)C3(CO)C4C(O)CC5(C)C(C6=CC(=O)OC6)CCC5(O)C4CCC3(O)C2)C(O)C(O)C1O (stereo unspecified) | -25.2 | -17.2 | -4.9 | x | -85.9
COc1ccc(-c2cc(C(=O)N3CCC4(CC3)OCCO4)c3ccccc3n2)cc1 | 8.1 | 10.8 | 41.1* | -11.0 | 48.0
CCc1c(-c2ccccc2)nc2ccccc2c1C(=O)N1CCC2(CC1)OCCO2 | -1.9 | x | -5.4 | -3.9 | 2.4
COC(=O)C1=C(c2ccc(Cl)c(C(F)(F)F)c2)C[C@@H]2CC[C@H]1N2C(=O)NCc1ccc2c(c1)OCO2 | 57.4* | x | 11.0 | 19.3 | -0.4
O=C(O)[C@@H]1[C@@H](CO)[C@@H]2Cn3c(ccc(-c4cccnc4)c3=O)[C@H]1N2S(=O)(=O)c1ccccc1F | x | 3.3[16.7 µM] | -3.3 | x | x
CC[C@@]1(O)C(=O)OCc2c1cc1n(c2=O)Cc2cc3c(NC(=O)CN)cccc3nc2-1 | 8.3 | x | -7.1 | 68.9* | -40.7
Cc1ccc(C(=O)Nc2ccc(Cl)cc2C(=O)c2ccccc2)cc1 | x | 114.5* | -13.0 | -51.3 | -19.0
COc1ccc(C#Cc2ccc([C@@H]3[C@H]4CN(C(=O)Cc5cccnc5)CCCCN4[C@H]3CO)cc2)cc1 | x | -15.2[16.7 µM] | x | x | x
COc1ccc(-c2ccc([C@@H]3[C@@H](CO)N4CCCCN(C(=O)Cc5ccccc5)C[C@H]34)cc2)cc1 | x | -2.7[16.7 µM] | x | x | x
COC(=O)[C@@H]1[C@@H](CO)[C@@H]2Cn3c(ccc(-c4cccc(OC)c4)c3=O)[C@H]1N2C(=O)c1ccccc1F | x | 8.6[16.7 µM] | 4.3 | x | x
COC(=O)C12OCC34C(CC5C(C)=C(O)C(=O)CC5(C)C3C(O)C1O)OC(=O)C(OC(=O)/C=C(\C)C(C)C)C24 (stereo unspecified) | -9.6 | -6.8 | x | 84.3* | x
COC1C(C)OC(OC2CC(C)(O)Cc3cc4c(c(O)c32)C(=O)c2c(O)cc3c(c2C4=O)OC2OC3(C)C(O)C(N(C)C)C2O)C(OC)C1(C)OC (stereo unspecified) | -10.4 | x | x | 70.7* | -62.8
